{
  "source": "the supplement of paper PMC9844399",
  "note": "Structures can show the parent of a compound that is named as a salt.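 Note: Hoechst-stained nuclei counted by automated confocal imaging of four fields per well in 384-well plates, with the robust Z-score based on the per-plate DMSO median and robust SD.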",
  "data": [
    {"system": "HeLa", "assay": "nuclear count per well, robust Z-score vs DMSO; higher = more cells (less toxicity)", "conditions": "10 µM; 6 h", "values": [
      {"smiles": "Cn1cc(-c2ccc3c(c2)CCN3C(=O)Cc2cccc(C(F)(F)F)c2)c2c(N)ncnc21", "nuclear count per well": -0.304},
      {"smiles": "Nc1nc(/C(=C/CC(=O)O)C(=O)N[C@@H]2C(=O)N3C(C(=O)O)=CCS[C@H]23)cs1", "note": "[Ceftibuten]", "nuclear count per well": 0.975},
      {"smiles": "Nc1ccc(O)c(C(=O)O)c1", "note": "[Mesalamine (5-Aminosalicylic Acid)]", "nuclear count per well": 0.164},
      {"smiles": "CN(C)CCOc1ccc(/C(=C(/CCCl)c2ccccc2)c2ccccc2)cc1", "note": "[Toremifene citrate salt]", "nuclear count per well": -0.552},
      {"smiles": "CCCCCCCCc1ccc(CCC(N)(CO)CO)cc1", "note": "[Fingolimod]", "nuclear count per well": -3.1},
      {"smiles": "Cc1coc2c1C(=O)C(=O)c1c-2ccc2c1CCCC2(C)C", "note": "[Tanshinone IIA]", "nuclear count per well": -0.142},
      {"smiles": "CCCCC[C@H](O)/C=C/[C@@H]1[C@H]2C/C(=C/CCCC(=O)O)C[C@H]2C[C@H]1O", "note": "[Carbacyclin]", "nuclear count per well": 1.22},
      {"smiles": "NC(=O)c1ccc(-c2nc(-c3ccccn3)c(-c3ccc4c(c3)OCO4)[nH]2)cc1", "nuclear count per well": 0.125},
      {"smiles": "COCC1=C(C(=O)OC(C)OC(=O)OC(C)C)N2C(=O)[C@@H](NC(=O)/C(=N\\OC)c3csc(N)n3)[C@H]2SC1", "note": "(some centres undefined) [Cefpodoxime Proxetil]", "nuclear count per well": 0.539},
      {"smiles": "Cn1ccnc1S", "note": "[Methimazole]", "nuclear count per well": -0.461},
      {"smiles": "CCCCCCCCCCCCCCCCOCC(CO)OC", "note": "(centres undefined) [1-Hexadecyl-2-O-methyl-glycerol]", "nuclear count per well": -0.235},
      {"smiles": "CCCCCCCCCCCCC/C=C/[C@@H](O)[C@H](CO)NC(=O)CCCCCCC", "note": "[C8 Ceramide]", "nuclear count per well": -0.0493},
      {"smiles": "c1ccc2c(Cc3c[nH]c4ccccc34)c[nH]c2c1", "note": "[Diidolylmethane]", "nuclear count per well": -0.0575},
      {"smiles": "CCCCCC(O)C=CC1C2CC(CO2)C1CC=CCCCC(=O)O", "note": "(centres undefined)", "nuclear count per well": -2.84},
      {"smiles": "Cc1ccc(O)c([C@H](CCN(C(C)C)C(C)C)c2ccccc2)c1", "note": "[Tolterodine L-tartrate]", "nuclear count per well": -0.249},
      {"smiles": "CN(C)[C@@H]1C(O)=C(C(N)=O)C(=O)[C@@]2(O)C(O)=C3C(=O)c4c(O)ccc(Cl)c4[C@@H](O)[C@H]3C[C@@H]12", "nuclear count per well": 1.38},
      {"smiles": "O=C1[C@H](CC[C@H](O)c2ccc(F)cc2)[C@@H](c2ccc(O)cc2)N1c1ccc(F)cc1", "note": "[Ezetimibe]", "nuclear count per well": -0.602},
      {"smiles": "CCN(Cc1ccncc1)C(=O)C(CO)c1ccccc1", "note": "(centres undefined) [Tropicamide]", "nuclear count per well": 0.487},
      {"smiles": "CN(C)CCc1c[nH]c2ccc(Cn3cncn3)cc12", "note": "[Rizatriptan Benzoate]", "nuclear count per well": 1.79},
      {"smiles": "Nc1ncnc2c1ncn2C1CCCO1", "note": "(centres undefined)", "nuclear count per well": 1.05},
      {"smiles": "CC(=O)S[C@@H]1CC2=CC(=O)CC[C@]2(C)[C@H]2CC[C@@]3(C)[C@@H](CC[C@@]34CCC(=O)O4)[C@H]12", "note": "[Spironolactone]", "nuclear count per well": 0.292},
      {"smiles": "CC[C@H](C)C(=O)O[C@H]1C[C@@H](C)C=C2C=C[C@H](C)[C@H](CC[C@@H](O)C[C@@H](O)CC(=O)O)[C@H]21", "note": "[Lovastatin Sodium Salt]", "nuclear count per well": -0.099},
      {"smiles": "COc1cc(NC(C)CCCN)c2ncccc2c1", "note": "(centres undefined) [Primaquine bisphosphate]", "nuclear count per well": -1.23},
      {"smiles": "Cc1n[nH]c(C)c1Cc1sc2c(c1C(=O)N1C[C@H](O)CO1)c(=O)n(C)c(=O)n2CC(C)C", "nuclear count per well": -1.16},
      {"smiles": "CC(C)[C@H](NC(=O)CNC(=O)OC(C)(C)C)C(=O)N[C@H](C=O)C(C)C", "nuclear count per well": 0.605},
      {"smiles": "CC(CN1c2ccccc2Sc2ccccc21)N(C)C", "note": "(centres undefined)", "nuclear count per well": 0.444},
      {"smiles": "CN(C)CCCN1c2ccccc2CCc2ccc(Cl)cc21", "nuclear count per well": 0.587},
      {"smiles": "CCCC1O[C@@H]2C[C@H]3[C@@H]4CCC5=CC(=O)C=C[C@]5(C)[C@H]4[C@@H](O)C[C@]3(C)[C@]2(C(=O)CO)O1", "note": "(some centres undefined) [Budesonide]", "nuclear count per well": 1.67},
      {"smiles": "CN1CCN(CCCN2c3ccccc3Sc3ccc(C(F)(F)F)cc32)CC1", "note": "[Trifluoperazine]", "nuclear count per well": -1.97},
      {"smiles": "Oc1c(Cl)cc(Cl)c(Cl)c1Cc1c(O)c(Cl)cc(Cl)c1Cl", "note": "[Hexachlorophene]", "nuclear count per well": -1.26},
      {"smiles": "NS(=O)(=O)Cc1noc2ccccc12", "note": "[Zonisamide]", "nuclear count per well": 1.05},
      {"smiles": "CCCCCCCCCCOCCC(=O)O", "note": "[4-Oxatetradecanoic acid]", "nuclear count per well": -0.33},
      {"smiles": "CN(C)c1cc(NC(=O)CNC(C)(C)C)c(O)c2c1C[C@H]1C[C@H]3[C@H](N(C)C)C(O)=C(C(N)=O)C(=O)[C@@]3(O)C(O)=C1C2=O", "note": "[Tigecycline]", "nuclear count per well": 0.689},
      {"smiles": "COCc1cc(O)c(O)c(O)c1-c1c(COC)cc(O)c(O)c1O", "nuclear count per well": 0.593},
      {"smiles": "CCCCCCNC(=O)n1cc(F)c(=O)[nH]c1=O", "note": "[Carmofur]", "nuclear count per well": -0.788},
      {"smiles": "CC(C)(C)C1CCN(C(=O)n2ncc(C(O)(c3ccccc3)c3ccccc3)n2)CC1", "nuclear count per well": 1.57},
      {"smiles": "CCCCC/C=C\\C/C=C\\CCCCCCCC(=O)O", "note": "[Linoleic acid]", "nuclear count per well": -0.54},
      {"smiles": "O=C(O)CCC/C=C\\C[C@@H]1[C@@H](/C=C/[C@H](O)C2Cc3ccccc3C2)[C@@H](F)C[C@@H]1O", "nuclear count per well": 0.536},
      {"smiles": "CC(C)c1ccc2oc3nc(N)c(C(=O)O)cc3c(=O)c2c1", "note": "[Amlexanox]", "nuclear count per well": -0.135}
    ]}
  ]
}
